Source: PubChem BioAssay (NCATS)
Results filed as inconclusive are left out. Where a call stands in place of a potency, no number is given. Calls of active or inactive are those of the source. Unless noted, calls follow the shape of the dose curve; as a rule, active = well fitted curve in the direction sought with a large enough effect; inconclusive = small, poorly fitted or top-dose-only effect, or another doubt; inactive = no such curve, though single readings can be large; an effect the other way counts as inactive or inconclusive.

Legend:
[1] = target: Cytochrome P450 1A2 (Homo sapiens) (UniProt P05177); assay: qHTS for inhibitors of CYPIA2 against the NCATS DSHEA and TCM libraries (AID 1919976); also: potency is read from the fitted curve at half-maximal effect
How it was run: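 CYP1A2 + luciferin substrate, 100 mM KPO4-type buffer; cmpd 15 min RT; 1x NADPH regen, 30-45 min RT dark; detection reagent 30 min RT; luminescence. Minus-enzyme wells as background; furafylline intraplate control.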

[2] = qHTS Counterscreen for compound interference against the NCATS DSHEA and TCM libraries (AID 1919978); conditions: firefly luciferase detection reagent interference, luminescence
How it was run: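 Read-out is luminescence after 30 min at RT with luciferin detection reagent. Before that, compounds (19.5 nM to 39.8 uM final) sat 15 min at RT with 1 uM D-luciferin or 100 mM potassium phosphate buffer. PTC124 served as intraplate control.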

[3] = Dual reporter qHTS for agonist of Pregnane X Receptor (hPXR) against the NCATS DSHEA and TCM libraries: Fluorescence readout (AID 1920058)
How it was run: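 HepG2 hPXR-Luc, 2000 cells/well, 5 h attach; cpds ~24 h, 37 °C/5% CO2; CellTiter-Fluor 1 h; fluor. Ex/Em 405/540 nm = viability.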

[4] = target: Nuclear receptor subfamily 1 group I member 2 (Homo sapiens) (UniProt O75469); assay: Dual reporter qHTS for antagonist of Pregnane X Receptor (hPXR) against the NCATS DSHEA and TCM libraries: Luminescence Readout (AID 1920060);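 also: HepG2 cells carrying hPXR luciferase reporter stimulated with rifampicin at 2 µM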
How it was run: (§1)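 HepG2 hPXR-Luc, 2000 cells/well, charcoal-stripped FBS medium; 5 h attach; RIF 2 uM final; 24 h 37C/5% CO2; CellTiter-Fluor 1 h, fluor 405/540; ONE-Glo 30 min RT, lum.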

[5] = Dual reporter qHTS for antagonist of Pregnane X Receptor (hPXR) against the NCATS DSHEA and TCM libraries: Fluorescence Readout (AID 1920061)
How it was run: as §1

[6] = KB-3-1 P-gp reporter qHTS against the NCATS DSHEA and TCM libraries (AID 1919975)
How it was run: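 72 h exposure of KB-3-1 cells (DMEM, 10% FBS) to DSHEA/TCM samples, concentration-response; cell viability measured as CellTiter-Glo luminescence after 30 min at room temperature.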

[7] = target: Nuclear receptor subfamily 1 group I member 2 (Homo sapiens) (UniProt O75469); assay: Dual reporter qHTS for agonist of Pregnane X Receptor (hPXR) against the NCATS DSHEA and TCM libraries: Luminescence readout (AID 1920059)
How it was run: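 hPXR-LucHepG2 cells in phenol red-free DMEM with 5% charcoal-stripped FBS, 2000 cells/well, attached 5 h, then exposed 24 h at 37C to compounds; rifampicin as positive agonist control (2.8 nM–92 uM). Luciferase luminescence read.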

[8] = qHTS profiling for inhibitors of Plasmodium falciparum proliferation (AID 504749); also: nearly all actives have a fitted effect of over 60% in size; also: potency is read from the fitted curve at half-maximal effect; conditions: P. falciparum in erythrocytes, SYBR Green DNA, 72 h, at 28.7 µM (top of the series)
How it was run: (§2)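 Parasite proliferation within erythrocytes, 72 h exposure. Endpoint: SYBR Green I fluorescence after overnight lysis at room temperature. Controls: 0.29 uM artemisinin, DMSO.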

AA1029 = assay: as above; conditions: P. falciparum in erythrocytes, SYBR Green DNA, 72 h; series mostly up to 28.7 µM
How it was run: as §2

ATS189 = assay: as above; conditions: P. falciparum in erythrocytes, SYBR Green DNA, 72 h; series mostly up to 28.7 µM
How it was run: as §2

ATS95 = assay: as above; conditions: P. falciparum in erythrocytes, SYBR Green DNA, 72 h; series mostly up to 28.7 µM
How it was run: as §2

C2A = assay: as above; conditions: P. falciparum in erythrocytes, SYBR Green DNA, 72 h; series mostly up to 28.7 µM
How it was run: as §2

CP185 = assay: as above; conditions: P. falciparum in erythrocytes, SYBR Green DNA, 72 h; series mostly up to 28.7 µM
How it was run: as §2

CP192 = assay: as above; conditions: P. falciparum in erythrocytes, SYBR Green DNA, 72 h; series mostly up to 28.7 µM
How it was run: as §2

CP194 = assay: as above; conditions: P. falciparum in erythrocytes, SYBR Green DNA, 72 h; series mostly up to 28.7 µM
How it was run: as §2

[9] = qHTS drug screen for cell cycle checkpoint inhibitors in PARPi-resistant BRCA-mutant ovarian cancer cell lines. (AID 1963452; calls by dose curve); conditions: PEO1/OlaR viability, CellTiter-Glo luminescence, 96 h, stronger effect = lower value
How it was run: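 PEO1, PEO4 and PEO1/OlaR ovarian cancer cells, 600 per well, exposed 96 h at 37C to a dilution series. Viability read by CellTiter-Glo luminescence, normalized to DMSO and empty wells; activity summarized as Z-AUC.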

3D7 = assay: qHTS profiling for inhibitors of Plasmodium falciparum proliferation (AID 504749); also: nearly all actives have a fitted effect of over 60% in size; also: potency is read from the fitted curve at half-maximal effect; conditions: P. falciparum in erythrocytes, SYBR Green DNA, 72 h; series mostly up to 28.7 µM
How it was run: as §2

7G8 = assay: as above; conditions: P. falciparum in erythrocytes, SYBR Green DNA, 72 h; series mostly up to 28.7 µM
How it was run: as §2

AS120 = assay: as above; conditions: P. falciparum in erythrocytes, SYBR Green DNA, 72 h; series mostly up to 28.7 µM
How it was run: as §2

CP191 = assay: as above; conditions: P. falciparum in erythrocytes, SYBR Green DNA, 72 h; series mostly up to 28.7 µM
How it was run: as §2

[10] = measured here: PEO1 parental Z-AUC

Cytochrome P450 1A2 (Homo sapiens), sequence (P05177 whole entry, looked up): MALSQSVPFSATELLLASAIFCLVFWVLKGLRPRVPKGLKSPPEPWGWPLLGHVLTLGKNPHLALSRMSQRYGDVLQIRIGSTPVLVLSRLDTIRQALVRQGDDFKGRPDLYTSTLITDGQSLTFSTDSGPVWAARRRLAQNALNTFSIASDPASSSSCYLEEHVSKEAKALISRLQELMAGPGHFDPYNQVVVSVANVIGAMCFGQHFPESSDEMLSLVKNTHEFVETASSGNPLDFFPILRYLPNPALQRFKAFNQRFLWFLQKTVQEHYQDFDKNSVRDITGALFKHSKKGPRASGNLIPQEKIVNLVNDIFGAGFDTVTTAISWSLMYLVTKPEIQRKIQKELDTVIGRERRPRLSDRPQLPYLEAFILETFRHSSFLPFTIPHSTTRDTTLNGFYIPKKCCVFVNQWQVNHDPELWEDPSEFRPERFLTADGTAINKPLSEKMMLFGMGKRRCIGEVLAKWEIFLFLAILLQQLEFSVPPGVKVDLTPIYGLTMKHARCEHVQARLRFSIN
Nuclear receptor subfamily 1 group I member 2 (Homo sapiens), sequence (O75469 whole entry, looked up): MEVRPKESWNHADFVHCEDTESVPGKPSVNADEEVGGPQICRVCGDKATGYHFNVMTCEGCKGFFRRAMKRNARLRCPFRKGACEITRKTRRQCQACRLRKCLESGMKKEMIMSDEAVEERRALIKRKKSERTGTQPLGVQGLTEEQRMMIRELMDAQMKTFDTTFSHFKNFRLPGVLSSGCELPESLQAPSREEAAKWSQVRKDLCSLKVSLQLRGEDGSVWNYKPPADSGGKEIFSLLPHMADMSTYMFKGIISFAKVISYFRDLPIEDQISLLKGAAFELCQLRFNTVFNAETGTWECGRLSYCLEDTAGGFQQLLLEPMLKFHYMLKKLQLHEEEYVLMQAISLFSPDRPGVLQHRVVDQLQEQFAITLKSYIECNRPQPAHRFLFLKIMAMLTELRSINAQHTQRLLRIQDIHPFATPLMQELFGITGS

SMILES: CC(C)=CCC/C(C)=C/CC/C(C)=C/CC/C(C)=C/CC1=C(C)C(=O)c2ccccc2C1=O
- Potency [1]: inactive
- max response [2]: -2.14% (inactive)
- outcome [3]: inactive
- outcome [4]: inactive
- outcome [5]: inactive

SMILES: CC(C)=CCC/C(C)=C/C=C/C(C)=C/C=C/C(C)=C/C=C/C=C(C)/C=C/C=C(C)/C=C/C=C(\C)CCC=C(C)C
- outcome [6]: inactive
- Potency [1]: inactive
- max response [2]: 0.511% (inactive)
- outcome [3]: inactive
- Potency [7]: inactive
- outcome [4]: inactive
- outcome [5]: inactive
- activity, negative = inhibition ([8]; parasite line A): -19% (inactive)
- activity, negative = inhibition ([8]; parasite line B): -16% (inactive)
- Potency (AA1029): inactive
- Potency (ATS189): inactive
- Potency (ATS95): inactive
- Potency (C2A): inactive
- Potency (CP185): inactive
- Potency (CP192): inactive
- Potency (CP194): inactive

SMILES: CCCCC[C@H](O)/C=C/[C@H]1[C@H](O)CC(=O)[C@@H]1CCCCCCC(=O)O
- Z-AUC [9]: -0.83 (inactive)
- Z-AUC [9, 10]: -0.667
- Z-AUC ([9]; measured here: PEO4 Z-AUC): -0.531

SMILES: Oc1cccc(O)c1O
- outcome [6]: inactive
- Potency [1]: inactive
- max response [2]: -3.78% (inactive)
- outcome [3]: inactive
- Potency [7]: inactive
- outcome [4]: inactive
- outcome [5]: inactive
- activity, negative = inhibition ([8]; parasite line A): -26.1% (inactive)
- activity, negative = inhibition ([8]; parasite line B): -8.69% (inactive)
- Potency (AA1029): inactive
- Potency (ATS95): inactive
- Potency (C2A): inactive
- Potency (CP185): inactive

SMILES: COC1=C(OC)C(=O)C(C/C=C(\C)CC/C=C(\C)CC/C=C(\C)CC/C=C(\C)CC/C=C(\C)CC/C=C(\C)CC/C=C(\C)CC/C=C(\C)CC/C=C(\C)CCC=C(C)C)=C(C)C1=O
- outcome [6]: inactive
- max response [2]: 5.89% (inactive)
- outcome [3]: inactive
- Potency [7]: inactive
- outcome [4]: inactive
- outcome [5]: inactive
- Z-AUC [9]: -0.238 (inactive)
- Z-AUC [9, 10]: -0.0279
- Z-AUC ([9]; measured here: PEO4 Z-AUC): 0.209
- activity, negative = inhibition ([8]; parasite line A): -2.4% (inactive)
- activity, negative = inhibition ([8]; parasite line B): 5.89% (inactive)
- Potency (3D7): inactive
- Potency (7G8): inactive
- Potency (AA1029): inactive
- Potency (AS120): inactive
- Potency (ATS189): inactive
- Potency (ATS95): inactive
- Potency (C2A): inactive
- Potency (CP185): inactive
- Potency (CP191): inactive
- Potency (CP192): inactive
- Potency (CP194): inactive

SMILES: CO[C@H]1O[C@@H]2O[C@@]3(C)CC[C@H]4[C@H](C)CC[C@@H]([C@H]1C)[C@@]24OO3
- Z-AUC [9]: -0.105 (inactive)
- Z-AUC [9, 10]: 0.613
- Z-AUC ([9]; measured here: PEO4 Z-AUC): 0.87

SMILES: CC[C@H]1OC(=O)[C@H](C)[C@@H](O[C@H]2C[C@@](C)(OC)[C@@H](O)[C@H](C)O2)[C@H](C)[C@@H](O[C@@H]2O[C@H](C)C[C@H](N(C)C)[C@H]2O)[C@](C)(O)C[C@@H](C)CN(C)[C@H](C)[C@@H](O)[C@]1(C)O
- Z-AUC [9]: 1.04 (inactive)
- Z-AUC [9, 10]: 0.718
- Z-AUC ([9]; measured here: PEO4 Z-AUC): 1.23
- Potency (3D7): inactive
- Potency (7G8): 12.6 µM (active)
- Potency (AA1029): 4.47 µM (active)
- Potency (AS120): 5.01 µM (active)
- Potency (ATS189): 12.6 µM (active)
- Potency (ATS95): 7.94 µM (active)
- Potency (C2A): 4.47 µM (active)
- Potency (CP185): 5.01 µM (active)

SMILES: C=CC[N+]1([C@H]2C[C@H]3[C@@H]4CC[C@H]5C[C@H](O)[C@@H](N6CCOCC6)C[C@]5(C)[C@H]4CC[C@]3(C)[C@H]2OC(C)=O)CCCC1
- Z-AUC [9]: 1.19 (inactive)
- Z-AUC [9, 10]: 1.23
- Z-AUC ([9]; measured here: PEO4 Z-AUC): 0.984
- Potency (3D7): inactive
- Potency (AA1029): 11.2 µM (active)

SMILES: CC1=CCC2CC1C2(C)C (stereo not drawn)
- outcome [6]: inactive
- Potency [1]: 3.55 µM (active)
- max response [2]: 3.27% (inactive)
- outcome [3]: inactive
- Potency [7]: inactive
- outcome [4]: inactive
- outcome [5]: inactive
- activity, negative = inhibition ([8]; parasite line A): 10.5% (inactive)
- activity, negative = inhibition ([8]; parasite line B): 12.9% (inactive)
- Potency (3D7): inactive
- Potency (7G8): inactive
- Potency (AA1029): inactive
- Potency (AS120): inactive
- Potency (ATS189): inactive
- Potency (ATS95): inactive
- Potency (C2A): inactive
- Potency (CP185): inactive
- Potency (CP191): inactive
- Potency (CP192): inactive
- Potency (CP194): inactive
